# Experimental data published in paper PMC4552634, “A New Set of Chemical Starting Points with Plasmodium falciparum Transmission-Blocking Potential for Antimalarial Drug Discovery” (PLoS ONE, 2015).
# The whole screen tested about 13,000 compounds, of which about 3,200 (25%) showed an effect of 50% or more. The list shows a part of the results.
# Test system: P. falciparum stage V gametocytes
# Set-up: BacTiter-Glo ATP luminescence viability of purified stage V gametocytes in 384-well plates, per cent inhibition versus DMSO
# Details: 48 h, 5 µM; inhibitor
row,Compound,% Inhibition
1,NC1=NC2(CCCCC2)N(OCCCCCCN2C(=O)c3ccccc3C2=O)C(N)=N1 [TCMDC-140537],2.277%
2,CC[C@H]1CN(Cc2cccc(O)c2)CC[C@H]1CCCc1ccnc2ccc(O)cc12 [TCMDC-140337],3.253%
3,CC(C)C[C@H](NC(=O)c1cc2ccccc2s1)C(=O)N[C@H]1CCN(Cc2ccc(OC[C@@H]3CCCN3C)c3ccccc23)C1 [TCMDC-140290],74.51%
4,CN(C)CCNCc1cccc(-c2ccc3c(Nc4ccc(Oc5ccccn5)cc4)ccnc3c2)c1 [TCMDC-138493],98.43%
5,COc1ccc(-c2nc3c(NCc4ccccc4)nccc3[nH]2)c(OC)c1 [TCMDC-137551],-15.03%
6,CC(Cc1ccc(NC(=O)c2ccc(CNCc3ccccc3)cc2)cc1)N(CCc1cccc(Cl)c1)C(=O)OC(C)(C)C (stereo not shown) [TCMDC-139859],-24.54%
7,Clc1cc2c(Nc3ccc(Oc4ccccc4)cc3)ccnc2cc1-c1ccc(CNCCN2CCOCC2)o1 [TCMDC-138464],21.03%
8,CCCCC(CCCC)CN1C(=O)C(c2ccccc2)(c2ccccc2)N=C1N [TCMDC-136878],-47.08%
9,Cc1nc2nc(N)nc(N)c2c(C)c1Cc1ccccc1I [TCMDC-137243],-2.242%
10,c1ccc(Cn2nnnc2-c2cccc(Nc3ccnc4cc(-c5nccs5)ccc34)c2)cc1 [TCMDC-138337],1.923%
11,CC(=O)Nc1ccc(CN(Cc2ccc(OC(C)(C)C)cc2)Cc2ccc3c(c2)OCCO3)cc1 [TCMDC-136616],-22.37%
12,O=C(NCCN1CCCC1)c1cccc(-c2ccc(-c3nc4ccc(F)cc4[nH]3)cc2)c1 [TCMDC-132325],-16.55%
13,Cc1ccccc1C1CCN(c2ccc(C(=O)Nc3ccc(F)cc3)cn2)CC1 [TCMDC-134611],39.85%
14,CN(C)c1ccnc2ccc(NC(=O)Nc3ccnc4ccccc34)cc12 [TCMDC-139749],70.09%
15,COCCNCC(O)Cn1c2ccc(Cl)cc2c2cc(Cl)ccc21 (stereo not shown) [TCMDC-123535],54.28%
16,COc1ccc(S(=O)(=O)NC2CCN(c3ccnc4cc(Cl)ccc34)C2)cc1 (stereo not shown) [TCMDC-133649],9.561%
17,c1ccc(C(c2ccccc2)N2CCC(NCc3ccc(OCCCN4CCCCC4)cc3)CC2)cc1 [TCMDC-141783],82.14%
18,Cc1ccc2c(Cc3cnc(N)nc3N)cc(C)c(N)c2n1 [TCMDC-137878],-11.15%
19,CC(=O)Nc1ccc(OCCCCCOc2ccc(NC(C)=O)cc2Cl)c(Cl)c1 [TCMDC-137222],-37.52%
